Assay outcomes from PubChem BioAssay.
A selection: hits, their analogues and other compounds. The true share with any hit is near 2.4%.
Pol eta inh = DNA polymerase eta (human) inhibition | AID 588591 | recombinant Pol eta, fluorescent DNA replication assay | Q9Y253 | 390,000 compounds, 1.2% hits | Potency, µM (doses to about 114 µM), for the others: at the top dose activity change, negative = inhibition, usual class: inhibitors; further: on the % scale 0 is the no-effect control and ±100 the full control effect
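Pol eta (10 nM) was preincubated with compounds for 15 min at room temperature, after which fluorescent replication substrate (50 nM final) was added to start the reaction. Fluorescence was read kinetically at 0 and 10 min.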
Pol beta inh = inhibitors of human DNA polymerase beta. 340,000 compounds, 1.3% hits. AID 485314. Pol beta primer extension/strand displacement, fluorescence kinetic. Potency, µM (doses to about 114 µM), without a hit: top-dose activity change, negative = inhibition, most hits filed as inhibitors; further: on the % scale 0 is the no-effect control and ±100 the full control effect
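Preincubation: enzyme (10 nM) with compound, 15 min, RT. Reaction: substrate added to 50 nM final. Reads: 0 and 10 min. Analysis: normalized, Hill fit.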
POLK inh = inhibitors of human DNA polymerase kappa | Potency, µM (highest dose often 107 µM), for the others: at the highest dose activity, negative = inhibition, hits mostly inhibitors | 400,000 compounds, 0.53% hits | purified Pol kappa, fluorescent DNA synthesis assay, 10 min | Q9UBT6 | AID 588579; further: on the % scale 0 is the no-effect control and ±100 the full control effect
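Pol kappa 10 nM + cpd, 15 min RT; start w/ substrate 50 nM final; fluorescence kinetic read, 0 and 10 min. Neg ctrl: buffer, no enzyme.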
GLS inh = inhibitors of human glutaminase (GLS); 410,000 compounds, 0.21% hits; GLS enzymatic activity, qHTS titration; AID 624170; Potency, µM (highest dose often 45.5 µM), for inactives: at the highest dose activity change, negative = inhibition, usual class: inhibitors; further: on the % scale 0 is the no-effect control and ±100 the full control effect
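Human kidney-isoform GLS in 45 mM KH2PO4 pH 8.2, 0.02% Tween-20, with compound, started with 1mM L-Glutamine (added stock). Glutamate oxidase/HRP/Amplex red coupled fluorescence read at start and after 30 min at RT.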
POLI inh = DNA polymerase iota (human) inhibition. 390,000 compounds, 1% hits. Potency, µM (series often up to 115 µM), without a hit: at the top dose activity, negative = inhibition, actives largely listed as inhibitors. Q9UNA4. Pol iota fluorescent replication assay, 10 min
Target sequence (Q9UNA4 whole entry, looked up): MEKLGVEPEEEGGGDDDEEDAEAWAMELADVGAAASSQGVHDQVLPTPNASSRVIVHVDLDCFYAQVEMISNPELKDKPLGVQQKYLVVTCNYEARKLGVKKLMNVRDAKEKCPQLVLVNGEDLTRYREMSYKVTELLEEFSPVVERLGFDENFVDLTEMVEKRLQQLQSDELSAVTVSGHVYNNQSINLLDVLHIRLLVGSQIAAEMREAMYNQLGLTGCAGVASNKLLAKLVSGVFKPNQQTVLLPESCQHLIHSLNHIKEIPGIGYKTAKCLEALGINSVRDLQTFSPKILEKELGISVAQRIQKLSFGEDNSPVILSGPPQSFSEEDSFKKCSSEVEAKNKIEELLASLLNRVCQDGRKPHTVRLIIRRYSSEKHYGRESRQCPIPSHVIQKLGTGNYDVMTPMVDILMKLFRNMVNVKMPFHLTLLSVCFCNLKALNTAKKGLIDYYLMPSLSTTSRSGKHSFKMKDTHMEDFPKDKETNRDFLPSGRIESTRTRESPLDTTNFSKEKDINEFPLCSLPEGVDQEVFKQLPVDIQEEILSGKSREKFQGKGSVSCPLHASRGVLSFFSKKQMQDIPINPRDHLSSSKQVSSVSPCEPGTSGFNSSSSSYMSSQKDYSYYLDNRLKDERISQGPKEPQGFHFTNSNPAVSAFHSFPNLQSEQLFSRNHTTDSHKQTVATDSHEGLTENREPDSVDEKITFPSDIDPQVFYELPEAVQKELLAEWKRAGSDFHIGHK
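Pol iota at 10 nM preincubated 15 min with compounds at room temperature; reaction started with fluorescent substrate, 50 nM final. Fluorescence read kinetically at 0 and 10 min; buffer-only wells as negative control.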
GCN5L2 inh = inhibitors of human GCN5L2 histone acetyltransferase | Q92830 | GCN5L2 HAT assay, ThioGlo1 CoA-SH fluorescence | Potency, µM (top dose mostly 58.9 µM), for inactives: at the top dose activity change, negative = inhibition, most hits filed as inhibitors | 390,000 compounds, 0.21% hits | AID 504327; further: on the % scale 0 is the no-effect control and ±100 the full control effect
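Compounds, pin-transferred from DMSO stocks, meet 20nM GCN5L2 for 15 min before the reaction begins with H3(1-25) peptide (75uM) and acetyl-CoA (70uM). Thiol-reactive ThioGlo1 reports CoA release over 20 min at room temperature.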
PGK validate = validation of Trypanosoma brucei phosphoglycerate kinase inhibitors. TbPGK coupled GAPDH assay, Kinase-Glo luminescence. AID 686980. shares compounds with POLK inh. Potency, µM (highest dose often 57.5 µM), for the others: at the highest dose activity change, negative = inhibition, most hits filed as inhibitors. 500 compounds, 79% hits; further: on the % scale 0 is the no-effect control and ±100 the full control effect; nearly all actives have a fitted effect of over 65% in size
Pol iota confirm = Human Pol iota inhibitor confirmatory assay. shares compounds with POLK inh. Pol iota primer extension, TAMRA/BHQ fluorescence. Potency, µM, actives largely listed as inhibitors. 1,500 compounds, 77% hits
* = called active by the depositor; u = inconclusive; x = no result shown; ! = not confirmed by another sample; [ ] = another dose, or the depositor's remark. The call rests on the fitted dose curve; in most records, active means well fitted curve in the direction sought with a large enough effect; inconclusive means small, poorly fitted or top-dose-only effect, or another doubt; inactive means no such curve, though single readings can be large; an effect the other way counts as inactive or inconclusive. Potency means the concentration at half of the fitted maximal effect.

SMILES | Pol eta inh | Pol beta inh | POLK inh | GLS inh | POLI inh | GCN5L2 inh | PGK validate | others
CC(=O)c1ccc(Cc2cnc(N)s2)cc1 | 1% | 17% | -6% | 26% | 5% | -2% | x
N=C1C(c2nc(-c3cccc([N+](=O)[O-])c3)cs2)=C(O)CN1NC(=O)c1ccco1 | 50µM* | 0% | u | -7% | 50µM* | -6% | x | Pol iota confirm=u
COc1ccccc1N1CCN(C(=O)c2cnn(-c3ccc(C)c(C)c3)c2C2CCN(C(=O)OC(C)(C)C)CC2)CC1 | -24% | -12% | -3% | 8% | 8% | 0% | x
O=c1c2cc(N3CCOCC3)ccc2[nH]c(=S)n1Cc1ccc(Cl)cc1 | -6% | 2% | -4% | -13% | -6% | -20% | x
COC(=O)Cc1c(C)c2cc3c(c(C)c2oc1=O)OCN(CCc1ccccc1F)C3 | -8% | 0% | -38% | 52% | -20% | u | x
COc1ccc2c(c1)CC(C(=O)NCCN1CCN(c3cccc(C)c3C)CC1)CO2 (stereo not given) | -18% | 3% | 3%[60.1 µM] | 12% | -15% | -9% | x
O=c1c(=O)n(-c2ccccc2)ccn1Cc1cccc(C(F)(F)F)c1 | -11% | 2% | 5% | 7% | 1% | 1% | x
CN1CCc2nc3sc(C(=O)c4ccc(F)cc4)c(N)c3cc2C1 | -19% | 13% | 2% | -16% | 25% | -3% | x
c1ccc(-c2cn3c(n2)-c2ccccc2C3)cc1 | u | -1% | 5% | 1% | 15% | 4% | 15µM*
CCn1c(=O)cc(SCC(=O)NCc2ccc(Cl)cc2)c2ccccc21 | -5% | 10% | -12%[60.1 µM] | -10% | 5% | -9% | x
COc1cc(OC)c(NC(=O)N2CCOc3ccc(C)cc32)cc1Cl | -6% | -20% | -20% | 2% | -18% | -9% | x
Fc1ccccc1Nc1nc2ccccc2o1 | 0% | 0% | -6% | 10% | 9% | -7% | 18µM*
O=C(O)CC/C(=C\c1ccc(N2CCCC2)c([N+](=O)[O-])c1)c1nc2ccccc2s1 | 56µM* | -8% | u | -9% | u | 2% | x | Pol iota confirm=75*
CCOC(=O)C(=O)Cc1cccnn1 | 2.8µM* | x | u | -5% | u | x | 13µM*
O=C(CSc1ncn[nH]1)N1N=C2/C(=C/c3ccccc3)CCCC2C1c1ccccc1 (stereo not given) | -16% | -26%[57.1 µM] | -8%[60.1 µM] | -2% | 14% | -18% | x
COc1ccc(OC)c(NC(=O)Cn2c(=O)cc(-c3ccccc3)c3c(C)nn(C)c32)c1 | u | u | 0% | u | -4% | -15% | x | Pol iota confirm=47*
CN(C)c1ccc(N/C=C/C(=O)c2ccco2)cc1 | -15% | u | -7% | 24% | u | -12% | 10µM*
O=[N+]([O-])c1ccc(O)c(/C=N/n2cnc3ccccc32)c1 | -18% | 1% | -10% | 20% | 4% | 34% | x
COc1ccc(-c2ccc3oc(-c4ccc(OC)cc4)c(C#CCCO)c3c2)cc1 | 45µM* | x | 8% | -10% | 35µM* | x | x | Pol iota confirm=38*
Oc1ccc(C2CNCCc3c2cc(O)c(O)c3Cl)cc1 (stereo not given) | u | u | -1%[60.1 µM] | 6% | 14µM*! | -7% | x | Pol iota confirm=u
CS(=O)(=O)NCCSCc1ccco1 | 71µM* | 40µM* | u | -16% | u | 0% | 21µM*
CC1=CC(O)=NS(=O)(=O)O1 | x | x | 17% | x | 16% | x | x
CCCCCCCCCCN(CCCCCCCCCC)c1ccc(/C=C/c2ccnc3ccccc23)cc1 | x | x | 7% | x | -4% | x | x
Cc1ccc(Nc2nc(N)nc(CSc3nnnn3-c3ccccc3)n2)cc1 | u | 22µM* | -17% | -1% | 20µM* | -3% | x | Pol iota confirm=30*
Cc1c(Cl)cccc1NC(=O)CSc1sc2c(O)cc(=O)[nH]c2c1C#N | -26% | 22% | -20% | 4% | u | -16% | x
SMILES | Pol eta inh | Pol beta inh | POLK inh | GLS inh | POLI inh | GCN5L2 inh | PGK validate | others
CCOC(=O)CSc1ccc2nnc(-c3cccs3)n2n1 | -8% | 7% | -8% | -21% | -19% | -8% | x
Cc1ccc(NC(=O)C(=O)NCC(c2cccnc2)N2CCc3ccccc3C2)cc1 (stereo not given) | -23% | 1% | -1% | 18% | 15% | 0% | x
O=C(NCc1nc2ccccc2[nH]1)c1ccc(S(=O)(=O)N2CCOCC2)cc1 | -9% | 3% | -13% | 7% | 4% | -4% | -3%
Cc1ccc(OCC(=O)OC2=C(C(=O)c3ccccc3)N(C)S(=O)(=O)c3ccccc32)cc1 | -13% | -12% | -6% | 13% | -9% | 3% | x
O=C(COC(=O)c1ccc(S(=O)(=O)NCc2ccco2)cc1)Nc1ccccc1 | -15% | x | -16% | 4% | 35% | 1% | x
O=C(NNC(=O)c1cc(-c2ccncc2)nc2ccccc12)c1ccccc1O | -9% | x | -18% | 24% | u | -29% | x | Pol iota confirm=38*
O=C(CSc1nnc2scc(-c3ccccc3)n12)Nc1nsc(-c2ccccc2)n1 | u | u | -23% | 19% | u | -12% | x | Pol iota confirm=38*
CCc1nn2c(=O)cc(COc3cccc(NC(=O)c4ccco4)c3)nc2s1 | u | u | u | 16% | 50µM* | -9% | x | Pol iota confirm=u
COC(=O)Cc1cn(-c2ncc(C(F)(F)F)cc2Cl)c2ccccc12 | -5% | -8% | -16% | 0% | 3% | -10% | x
O=C(COc1cccc2ccccc12)N/N=C/c1ccco1 | 0% | 0% | -2% | 9% | 12% | -4% | x
COCCCNC(=O)CCCn1c(=O)c2ccccc2n(CC(=O)Nc2c(C)cccc2C)c1=O | -5% | 15% | 0% | -8% | 17% | -18% | x
CC(C)Oc1ccc(CNC(=O)Cn2ncn3nc(-c4cccs4)cc3c2=O)cc1 | -14% | 5% | -14% | 5% | 12% | -7% | x
Cc1ccc2nc(-c3ccccc3)cn2c1 | -4% | 8% | 9% | 9% | 37% | -7% | 12µM*
CCOc1ccc(C(=O)Nc2cc(C)ccn2)cc1 | -18% | 30% | 3% | u | 93% | -2% | 16µM*
